Measured values: PubChem BioAssay (Tox21)
Records with an inconclusive call do not appear. Calls of active or inactive are those of the source. Unless noted, calls follow the shape of the dose curve; as a rule, active = well fitted curve in the direction sought with a large enough effect in the repeat runs; inconclusive = weak or mixed curves; inactive = no such curve, though single readings can be large; an effect the other way counts as inactive or inconclusive.

What was measured:
[1] = molecular target: Thyrotropin receptor (Homo sapiens) (UniProt P16473); assay: qHTS assay to identify small molecule agonists of the thyroid stimulating hormone receptor (TSHR) signaling pathway (AID 1224843; calls by dose curve; also: nearly all actives have a fitted effect of over 45% in size)
In short: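 Screening of the Tox21 10K collection used HEK293 cells engineered with TSHR at 800 cells per well. After a 30-min room-temperature compound exposure, HTRF cAMP reagents were added and fluorescence recorded 1 h later.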

[2] = qHTS assay to identify small molecule agonists of the hypoxia (HIF-1) signaling pathway - cell viability counter screen (AID 1224844; calls by dose curve; also: nearly all actives have a fitted effect of over 50% in size)
In short: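 Cells (HRE-bla ME-180, 2,000 per well) sat 5 hrs at 37C, got compound for 17 hrs, were read for CCF4-AM FRET, and were finally lysed with CellTiter-Glo for a 30 min room-temperature luminescence read.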

[3] = qHTS assay to identify small molecule agonists of H2AX (AID 1224845; active = well fitted activation curve with a large enough effect in the signal ratio in the repeat runs, not every such curve was filed as active; the % refers to the signal ratio)
In short: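 Phospho-H2AX Ser139 measured by HTRF (ex 320 nm; em 665 and 620 nm) after 24 hr antibody incubation. Compounds, 15 concentrations, 0.76% DMSO, were applied to CHO-K1 cells for 3hr at 37C before lysis.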

[4] = qHTS assay to identify small molecule agonists of the hypoxia (HIF-1) signaling pathway (AID 1224846; active = well fitted activation curve with a large enough effect in the signal ratio in the repeat runs, not every such curve was filed as active; the % refers to the signal ratio)
In short: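 A low-serum medium (0.5% dialyzed FBS) holding 2,000 HRE-bla ME-180 cells per well is preincubated for 5 hrs, dosed with compounds by pintool, and kept a further 17 hrs at 37C, 5% CO2 before CCF4-AM FRET detection of beta-lactamase.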

[5] = qHTS assay to identify small molecule agonists of H2AX - cell viability counter screen (AID 1224847; calls by dose curve; also: top concentration of the series differs between compounds; nearly all actives have a fitted effect of over 30% in size)
In short: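 Quantitative HTS viability measurement: CHO-K1 wild-type cells in serum (10% FBS) medium, short 3 hr drug exposure at 37C with 0.76% DMSO, CellTiter-Glo luminescent detection.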

[6] = qHTS RealTime-Glo MT Cell Viability Assay in HepG2 cells - 24 hour (AID 1224867); also: nearly all actives have a fitted effect of over 50% in size
In short: (§1)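 Compound treatment began 5 h after plating HepG2 cells (600/well) with NanoLuc luciferase and prosubstrate. Plates stayed at 37 C for 40 h; luminescence was captured at six time points, 0 h through 40 h.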

[7] = qHTS RealTime-Glo MT Cell Viability Assay in HEK293 cells - 32 hour (AID 1224868); also: top concentration of the series differs between compounds; nearly all actives have a fitted effect of over 50% in size
In short: (§2)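 Quantitative high-throughput screen of the Tox21 10K library in HEK293: cells and RealTime-Glo reagents plated together, compound added at 5 h, luminescence monitored through 40 h at 37 C.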

[8] = A CellTox Green Cytotoxicity Assay to monitor cytotoxicity in HEK293 cells - 0 hour (AID 1224869); also: nearly all actives have a fitted effect of over 50% in size
In short: (§3)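 Fluorescence intensity, read at 0, 8, 16, 24, 32 and 40 h of compound treatment, reflected dye binding to DNA of dead HEK293 cells; compounds (23 nL, DMSO) were added 5 h after plating cells with reagent.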

[9] = qHTS RealTime-Glo MT Cell Viability Assay in HepG2 cells - 40 hour (AID 1224870); also: nearly all actives have a fitted effect of over 50% in size
In short: (§4)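 Real-time viability: cells seeded at 600 per well together with NanoLuc and cell-permeant prosubstrate, compounds added after 5 h incubation. Luminescence tracked at 0, 8, 16, 24, 32 and 40 h of exposure.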

[10] = A CellTox Green Cytotoxicity Assay to monitor cytotoxicity in HEK293 cells - 40 hour (AID 1224871); also: nearly all actives have a fitted effect of over 45% in size
In short: as §3

[11] = qHTS RealTime-Glo MT Cell Viability Assay in HEK293 cells - 16 hour (AID 1224872)
In short: as §2

[12] = qHTS RealTime-Glo MT Cell Viability Assay in HepG2 cells - 8 hour (AID 1224873); also: nearly all actives have a fitted effect of over 55% in size
In short: as §4

[13] = qHTS RealTime-Glo MT Cell Viability Assay in HEK293 cells - 40 hour (AID 1224874); settings: RealTime-Glo luminescence; max response: active compounds read low; also: nearly all actives have a fitted effect of over 50% in size
In short: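 Viable HEK293 cells reduce a cell-permeant prosubstrate; the product diffuses out and is consumed by NanoLuc in the medium to give light. Compounds went in after a 5 h incubation and plates were read over the treatment course.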

[14] = A CellTox Green Cytotoxicity Assay to monitor cytotoxicity in HEK293 cells - 24 hour (AID 1224875); also: nearly all actives have a fitted effect of over 45% in size
In short: as §3

[15] = A CellTox Green Cytotoxicity Assay to monitor cytotoxicity in HepG2 cells - 16 hour (AID 1224876); also: nearly all actives have a fitted effect of over 45% in size
In short: (§5)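 Using 1536-well format, dye-containing HepG2 suspension was seeded, allowed 5 h at 37 C/5% CO2, dosed by pintool with compounds, positive and negative controls, and imaged for fluorescence across 40 h.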

[16] = qHTS RealTime-Glo MT Cell Viability Assay in HepG2 cells - 32 hour (AID 1224877); also: nearly all actives have a fitted effect of over 55% in size
In short: as §1

[17] = A CellTox Green Cytotoxicity Assay to monitor cytotoxicity in HepG2 cells - 24 hour (AID 1224878); also: nearly all actives have a fitted effect of over 45% in size
In short: as §5

[18] = A CellTox Green Cytotoxicity Assay to monitor cytotoxicity in HepG2 cells - 40 hour (AID 1224879); also: nearly all actives have a fitted effect of over 40% in size
In short: as §5

[19] = qHTS assay to identify small molecule antagonists of the estrogen related receptor (ERR) signaling pathway from Tox21 library (AID 1224848); also: nearly all actives have a fitted effect of over 50% in size
In short: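 Antagonist-mode screen of the Tox21 10K library in an NTP-provided ERR reporter cell line; 18 h compound exposure at 37 C, luminescence measured with ONE-Glo.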

[20] = qHTS assay to identify small molecule agonists of the estrogen related receptor (ERR) signaling pathway from Tox21 library (AID 1224849; calls by dose curve; also: nearly all actives have a fitted effect of over 15% in size); settings: ERR reporter cell line, ONE-Glo luciferase, 18 h; at 92.4 µM (top of the series) unless noted
In short: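 Screening used an NTP-provided ERR luciferase cell line. Compounds in DMSO were added 6 h after seeding and left 18 h at 37 C before a 30 min ONE-Glo step and luminescence reading.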
% is scaled to controls: 0 for no effect and ±100 for the full control effect.

Chain of Thyrotropin receptor (Homo sapiens) (P16473 whole entry, looked up): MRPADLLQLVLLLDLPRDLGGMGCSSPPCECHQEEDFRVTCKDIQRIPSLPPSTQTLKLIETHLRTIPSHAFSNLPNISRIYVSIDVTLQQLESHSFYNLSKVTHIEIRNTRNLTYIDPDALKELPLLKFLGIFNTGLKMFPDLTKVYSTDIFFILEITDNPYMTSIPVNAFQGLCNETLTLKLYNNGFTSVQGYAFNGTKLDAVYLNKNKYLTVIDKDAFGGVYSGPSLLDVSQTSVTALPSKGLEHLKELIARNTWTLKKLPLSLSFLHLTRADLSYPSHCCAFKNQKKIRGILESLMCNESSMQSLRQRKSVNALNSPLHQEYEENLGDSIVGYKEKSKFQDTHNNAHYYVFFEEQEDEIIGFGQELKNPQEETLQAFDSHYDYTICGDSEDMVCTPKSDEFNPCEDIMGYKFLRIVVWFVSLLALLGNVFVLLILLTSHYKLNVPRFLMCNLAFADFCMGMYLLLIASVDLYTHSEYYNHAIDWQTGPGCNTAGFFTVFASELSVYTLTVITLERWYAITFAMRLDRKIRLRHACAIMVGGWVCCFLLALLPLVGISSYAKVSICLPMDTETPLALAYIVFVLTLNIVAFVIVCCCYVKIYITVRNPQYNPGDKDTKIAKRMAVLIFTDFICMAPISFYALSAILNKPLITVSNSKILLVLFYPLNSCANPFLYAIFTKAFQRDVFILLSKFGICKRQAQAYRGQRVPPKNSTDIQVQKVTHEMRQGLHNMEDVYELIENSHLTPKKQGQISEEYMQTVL

O=C(O)C1CCC1
inactive: outcome [1] | Potency [2] | outcome [3] | outcome [4] | Potency [5] | outcome [6] | Potency [7] | Potency [8] | Potency [9] | Potency [10] | Potency [11] | outcome [12] | max response [13] -0.0608% | Potency [14] | Potency [15] | Potency [16] | Potency [17] | Potency [18]

Cc1ncc(CSSCc2cnc(C)c(O)c2CO)c(CO)c1O
inactive: outcome [1] | Potency [2] | outcome [3] | outcome [4] | Potency [5] | Potency [19] | activity change, positive = activation [20] 0.477% [at 42.5 µM] | outcome [6] | Potency [7] | Potency [8] | Potency [9] | Potency [10] | Potency [11] | outcome [12] | max response [13] 5.83% | Potency [14] | Potency [15] | Potency [16] | Potency [17] | Potency [18]

COc1ccc2cc(C=O)ccc2c1
inactive: outcome [1] | Potency [2] | outcome [3] | outcome [4] | Potency [5] | Potency [19] | activity change, positive = activation [20] 3.74% [at 42.5 µM] | outcome [6] | Potency [7] | Potency [8] | Potency [9] | Potency [10] | Potency [11] | outcome [12] | max response [13] 2.85% | Potency [14] | Potency [15] | Potency [17] | Potency [18]

CCCCCCOC(=O)CC(CC(=O)OCCCCCC)(OC(=O)CCC)C(=O)OCCCCCC
inactive: outcome [1] | Potency [2] | outcome [3] | outcome [4] | Potency [5] | Potency [19] | activity change, positive = activation [20] -12.6% | outcome [6] | Potency [8] | Potency [9] | Potency [10] | Potency [11] | outcome [12] | max response [13] 15.3% | Potency [14] | Potency [15] | Potency [17] | Potency [18]

NC(=O)c1ncn([C@@H]2O[C@H](CO)[C@@H](O)[C@H]2O)c1N
inactive: outcome [1] | Potency [2] | outcome [3] | outcome [4] | Potency [5] | outcome [6] | Potency [7] | Potency [8] | Potency [9] | Potency [10] | Potency [11] | outcome [12] | max response [13] -6.56% | Potency [14] | Potency [15] | Potency [16] | Potency [17] | Potency [18]

CCO[Si](CCCN=C=O)(OCC)OCC
inactive: outcome [1] | Potency [2] | outcome [3] | outcome [4] | Potency [5] | Potency [19] | activity change, positive = activation [20] -6.45% | outcome [6] | Potency [8] | Potency [9] | Potency [10] | Potency [11] | max response [13] 0.0382% | Potency [14] | Potency [15] | Potency [16] | Potency [17] | Potency [18]

C#CC(C)(O)CC(C)C (centres undefined)
inactive: outcome [1] | Potency [2] | outcome [3] | outcome [4] | Potency [5] | Potency [19] | activity change, positive = activation [20] 13.6% | outcome [6] | Potency [7] | Potency [8] | Potency [9] | Potency [10] | Potency [11] | outcome [12] | max response [13] 22.3% | Potency [14] | Potency [15] | Potency [17] | Potency [18]

CC1CCN(CCCC(=O)c2ccc(F)cc2)CC1
inactive: outcome [1] | Potency [2] | outcome [3] | outcome [4] | Potency [5] | Potency [19] | activity change, positive = activation [20] 6.1% [at 42.5 µM] | outcome [6] | Potency [8] | Potency [10] | Potency [11] | outcome [12] | max response [13] -2.98% | Potency [14] | Potency [15] | Potency [16] | Potency [17] | Potency [18]

O=S(=O)(O)c1ccccc1O
inactive: outcome [1] | Potency [2] | outcome [3] | outcome [4] | Potency [5] | Potency [19] | activity change, positive = activation [20] -0.0376% | outcome [6] | Potency [7] | Potency [10] | Potency [11] | outcome [12] | max response [13] 8.61% | Potency [14] | Potency [15] | Potency [16] | Potency [17] | Potency [18]

CCC(=O)/C=C/c1ccc(OC)cc1
inactive: outcome [1] | Potency [2] | outcome [3] | outcome [4] | Potency [5] | Potency [19] | activity change, positive = activation [20] -2.91% | outcome [6] | Potency [7] | Potency [9] | Potency [10] | Potency [11] | outcome [12] | max response [13] -0.0895% | Potency [14] | Potency [15] | Potency [16] | Potency [17] | Potency [18]

CO[Si](OC)(OC)OC
inactive: outcome [1] | Potency [2] | outcome [3] | outcome [4] | Potency [5] | outcome [6] | Potency [8] | Potency [9] | Potency [10] | Potency [11] | outcome [12] | max response [13] 16.8% | Potency [14] | Potency [15] | Potency [16] | Potency [17] | Potency [18]

NCCNC(=O)c1ccc(Cl)cn1
inactive: outcome [1] | Potency [2] | outcome [3] | Potency [5] | Potency [19] | activity change, positive = activation [20] -0.271% [at 42.5 µM] | outcome [6] | Potency [7] | Potency [8] | Potency [9] | Potency [10] | Potency [11] | outcome [12] | max response [13] 0.469% | Potency [14] | Potency [15] | Potency [16] | Potency [17] | Potency [18]

CC(C)(C)N(CCO)CCO
inactive: outcome [1] | Potency [2] | outcome [3] | outcome [4] | Potency [5] | outcome [6] | Potency [7] | Potency [8] | Potency [10] | Potency [11] | outcome [12] | max response [13] 0.933% | Potency [14] | Potency [15] | Potency [17] | Potency [18]

CC(=O)NC(Cc1ccccc1)C(=O)O (centres undefined)
inactive: outcome [1] | Potency [2] | outcome [3] | outcome [4] | Potency [5] | outcome [6] | Potency [7] | Potency [8] | Potency [9] | Potency [10] | Potency [11] | outcome [12] | max response [13] 5.56% | Potency [15] | Potency [16] | Potency [17] | Potency [18]
